Source: PubChem BioAssay AID1458 (National Center for Advancing Translational Sciences (NCATS), 2008)
The campaign covered roughly 210,000 compounds. About 5,900 (2.8%) were called active. About 5% were inconclusive and are not listed. Calls come from the whole dose curve; as a rule, active = well fitted activation curve with a large enough effect; inconclusive = small, poorly fitted or top-dose-only effect; inactive = no such curve, though single readings can be large or run the other way. For the sample, actives were picked, then their nearest neighbours and some compounds at random.

Experiment: qHTS Assay for Enhancers of SMN2 Splice Variant Expression; note: nearly all actives have a fitted effect of over 55% in size; for activity change, positive = activation: % of control where 0% means no effect
Settings: HEK293 SMN2-luciferase splicing reporter, luminescence, 30-36 h; series mostly up to 46.1 µM; activity change, positive = activation: at the top concentration
Summary of the method: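 qHTS luciferase splicing reporter: luminescence rises when SMN2 exon 7 is included in transfected HEK293 cells. Compound exposure lasted 30-36 h at 37C, with 4.5 mM final sodium butyrate as control, followed by a ONE-Glo read.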
Potency is the fitted concentration of half-maximal effect.

Activity change, positive = activation, inactive:
CC(C)c1ccc(C2CC(=O)N3CN(C4CCCCC4)CSC3=C2C#N)cc1 (configuration not stated) -3.71%
COCCNc1ncnc2ccc(-c3ccccc3CN(C)C)cc12 5.05%
COc1ccc2c(c1)CCc1c(C(=O)Nc3cc(C)ccc3O)noc1-2 21.9%
Cc1ccc(CNC(=O)CCNS(=O)(=O)c2ccc3c(c2)oc(=O)n3C)cc1 -6.56%
Cc1oc2ccc(O)c(CN3CCCCC3)c2c1C(=O)Nc1cccc(C(F)(F)F)c1 -3.24%
COc1cccc(-c2nnc(SCC(=O)N3CCC(C)CC3)o2)c1 9.23%
COC(=O)c1ccc(Cc2ccccc2)o1 24.2%
CCN(CC)S(=O)(=O)c1ccc2c(c1)N(CC(=O)NCc1ccccc1)C(=O)CS2 13.4%
CCOC(=O)Cc1ccc(NC(=O)Nc2c[nH]c(=O)[nH]c2=O)cc1 -3.88%
O=C(O)c1ccc(NC(=O)C2CCCCC2)cc1 4.05%
O=C(c1cc(-c2ccc(F)cc2)on1)N1CCN(c2ccc(F)cc2)CC1 3.16%
c1ccc(-n2ncc3c(N4CCCC4)ncnc32)cc1 22.3%
COc1cccc2c1cc1c(=O)n(CC(=O)N3CCN(c4ccccc4)CC3)nc(C)n12 -9.99%
Cc1cccc(N(CC(=O)Nc2ccc(-c3nc4ccc(C)cc4s3)cc2)S(C)(=O)=O)c1 10.7%
Cn1nc(-c2ccccc2)c(-c2ccccc2)c(C(=O)Nc2ccc(S(N)(=O)=O)cc2)c1=O 8.83%
Cc1cccc(NC(=O)c2cc(N3C(=O)CCC3=O)ccc2Cl)n1 -9.11%
CCNC(=O)N1CCNC(=O)C1CC(=O)Nc1ccc(C(=O)OCC)cc1 (configuration not stated) -30.7%
COc1ccc(OCC(=O)Nc2nnc(-c3ccco3)s2)cc1 4.15%
O=C(c1ccc(Cl)cc1)n1nc(-c2cccnc2)nc1NCc1ccc(F)cc1 1.47%
COc1ccc(CNC(=O)c2ccc(NC(=O)N3CC4CCCN4c4ccccc43)cc2)cc1 (configuration not stated) -6.58%
CN(c1ccccc1)S(=O)(=O)c1ccc(Cl)c(C(=O)NCCc2c[nH]c3ccccc23)c1 -16.4%
Cc1ccc(NC(=O)CN2c3ccccc3S(=O)(=O)c3ccccc32)cc1F -8.12%
CCc1ccc2oc(-c3ccc(NC(=O)c4cc5ccccc5o4)cc3)nc2c1 6.02%
CCC(=O)N1CCc2cc(S(=O)(=O)CCC(=O)N3CCN(c4ccccc4F)CC3)ccc21 -19.7%
CCOC(=O)N1CCC(NC(=O)c2ccc3nc(N4CCOCC4)sc3c2)CC1 -24.2%
O=[N+]([O-])c1cc(Br)c(O)c(/C=N/Nc2nc3ccccc3s2)c1 -60.1%
CS(=O)(=O)c1sc2nc(-c3ccccc3)cc(-c3ccccc3)c2c1N 2.34%
Cc1ccc(F)cc1NC(=O)CCSc1nc(-c2ccco2)cc(C(F)(F)F)n1 -8.06%
O=C(NC1(C(F)(F)F)N=C(c2ccccc2)N(C2CCCCC2)C1=O)c1ccccc1F (configuration not stated) 8.62%
COC(=O)Cn1cc(C(=O)c2cccs2)c2ccccc21 8.54%
O=S(=O)(c1ccc(C2CCCCC2)cc1)N1CCN(c2ccc(Cl)c(Cl)c2)CC1 -6.14%
CCCOc1ccccc1C(=O)NCCCC(=O)O -16.9%
O=C(CSc1cccc[n+]1[O-])c1ccc(Cl)cc1 8.29%
O=C(O)c1ccc(COCC(F)(F)F)cc1 -1.27%
COc1ccc(Br)cc1C(=O)NC(=S)Nc1cc(-c2nc3ccccc3[nH]2)ccc1C -3.02% [at 1.84 µM]
C(=N\n1cnnc1)/c1cccnc1 3.41%
CCOC(=O)c1c(NC(=O)Cc2coc3ccc(CC)cc23)sc2c1CCC2 -0.233%
Cc1cccc(Cn2c(SCc3ccc(C(=O)N4CCC(C)CC4)cc3)nc3ccncc32)c1 -22%
COc1cccc(OCCCN2CCCCCC2)c1 -9.69%
COc1ccc(NC(=O)CSc2nc(C)cs2)cc1 9.16%
COc1ccccc1-c1nnc(NC(=O)c2cccc(N3C(=O)CCC3=O)c2)o1 2.48%
COc1ccc(-c2csc(NC(=O)CCCc3cccs3)n2)cc1 -8.51%
CCS(=O)(=O)c1nc(S(=O)(=O)c2ccc(C)cc2)c(NCc2ccc(Cl)cc2)s1 1.21%
CCOC(=O)c1c(-c2ccc(OC)cc2)oc2ccc(OCc3ccc(C(=O)OC)cc3)cc12 -6.6%
CCOC(=O)c1c(NC(=O)/C(C#N)=C/c2ccccc2)sc2c1CCC2 4.92%
COc1ccc(/C=C/c2nc(C#N)c(NCc3ccc(F)cc3)o2)cc1OC 4.34%
CSc1ccc(/C=N\NC(=O)COc2ccc(Cl)cc2Br)cc1 -16.2%
Cc1ccc(-c2ccc(CCC(=O)O)n2-c2ccc(C(N)=O)cc2)cc1 1.29%
CCCCCC(=O)Nc1ccc2oc(-c3ccncc3)nc2c1 -15.7%
C/C(Nc1ccc2oc(=O)ccc2c1)=C1/C(=O)CC2[C@@H]1C2(C)C (some centres not stated) -1.26%
CCOC(=O)c1ccccc1NC(=O)c1nn(-c2ccc(OC)c(Cl)c2)c(=O)c2c1c1ccccc1n2C -6.12%
O=c1c(Cl)c(NC2CC2)cnn1-c1ccccc1 19.1%
Cc1cc(C)cc(NC(=O)Cc2csc(C)n2)c1 -8.87%
CC(=O)Nc1cc2ccc(OC(C)=O)cc2oc1=O 3.43%
CCN(CC)S(=O)(=O)c1ccc2c(c1)N(CC(=O)NCC(C)c1ccccc1)C(=O)CO2 (configuration not stated) 12.9%
C/C=C(\C)C(=O)OC1C(OC(=O)C2(C)OC2C)c2cc3ccc(=O)oc3cc2OC1(C)C (configuration not stated) -5.48%
COc1ccc(CCNCc2c(C(=O)O)c(C)n(Cc3cccc(C)c3)c2C)cc1OC 2.2%
CCOc1ccc(CNC(=O)C2CCN(c3nnc(-n4cccc4CNc4ccc(C)cc4)s3)CC2)cc1OC -9.08%
O=C1NC(Nc2nc3ccccc3s2)(C(F)(F)F)C(=O)N1C1CCCCC1 (configuration not stated) 9.35%
CCCN1CN=C(NS(=O)(=O)c2ccc(NC(C)=O)cc2)NC1 18.8%
Cc1ccc(-c2nc3ccccc3[nH]2)cc1NC(=O)c1sc2ccccc2c1Cl -58.7%
O=C(Nc1nc(-c2ccc(-c3ccccc3)cc2)cs1)c1cnccn1 -28.6%
O=C(c1cn(-c2ccccc2)nc1-c1cccnc1)N1CCCCC1 -3.31%
Cc1ccc(C(=O)OCc2nc(N)nc(Nc3ccccc3C)n2)cc1 -27.6%
CCOc1ccc(C2C(C(=O)Nc3ccc(Cl)cc3)=C(C)Nc3nc(C(F)(F)F)nn32)cc1 (configuration not stated) -4.78%
CCOc1ccccc1NC(=O)Cn1c(=O)n(-c2cccc(C)c2)c(=O)c2c1c1cc(OC)ccc1n2C -0.773%
Cc1ccc(NC(=O)Nc2sc3nc4n(c(=O)c3c2C)CCC(C)CC4)c(Cl)c1 (configuration not stated) 6.1%
CCCCNC(=O)c1ccc2c(c1)NC(=O)C(C(C)C)N2 (configuration not stated) -6.9%
O=C(c1ccccc1F)N1CCC(c2nc3c(nnn3Cc3cccc(F)c3)c(=O)[nH]2)CC1 3.36%
CCOc1ccc(CCNC(=O)Cn2nc(CC)n3c(cc4sc(CC)cc43)c2=O)cc1OCC -6.23%
Cc1cc2n(n1)C(c1cc(C(C)(C)C)c(O)cc1O)Nc1ccccc1-2 (configuration not stated) -2.87%
O=P(O)(O)C(O)c1ccc2ccccc2c1 (configuration not stated) -1.73%
COc1ccc(Cl)cc1NC(=O)c1sc2nc3c(cc2c1N)CN(C)CC3 9.66%
COc1cc(/C=C/CO)cc(OC)c1O[C@@H]1O[C@H](CO)[C@@H](O)[C@H](O)[C@H]1O 11%
COc1cccc(NC(=O)CCNS(=O)(=O)c2ccc3c(c2)oc(=O)n3C)c1 -7.42%
O=C(Nc1cccc(Cl)c1N1CCOCC1)c1ccc2c(c1)OCCO2 -0.872%
CCc1ccccc1NC(=O)CSc1nnc(-c2ccncc2)o1 8.81%
COc1ccc(C/C(C)=N/NC(=O)c2cc(C)oc2C)cc1 -0.732%
Cc1ccc(-c2nc3ccccn3c2Nc2c(C)cccc2C)o1 -0.98%
Cc1nc(SCCOc2ccc(Cl)cc2)[nH]c(=O)c1Cc1ccccc1 1.8%
CCOC(=O)CSc1nnc(NC(=O)c2cccc(S(=O)(=O)N3CCCCC3)c2)s1 -29.9%
Cc1ccc(S(=O)(=O)Nc2nc(C)cc(N/N=C/c3ccc(O)cc3)n2)cc1 8.38%
CC(=O)c1sc(NC(=O)C2=NN(c3ccccc3)C(=O)CC2)nc1C 7.92%
COc1ccc(/C=N\NC(=O)c2sc(N)nc2C)cc1OC 29.4%
c1ccc2sc(SCCSc3nc4ccccc4s3)nc2c1 -8.26% [at 9.22 µM]
CCSc1nnc(NC(=O)Cc2ccccc2OC)s1 -8.87%
Cc1nnc(C)n1/N=C/c1ccc(C(C)C)cc1 -20.6%
Cc1ccc(C(=O)Nc2nc(-c3ccccc3)ns2)cc1 25.4%

Potency, active:
O=C(Nc1cc(N2CCOCC2)ncn1)NC1(C(F)(F)F)Oc2ccc(Cl)cc2O1 (configuration not stated) 20 µM
Cc1ccc(C(=O)Cc2nnc(C)s2)cc1 12.6 µM
CC(=O)Nc1cccc(-c2csc(Nc3cccc(C)n3)n2)c1 10 µM
c1ccc(-c2noc(-c3cccs3)n2)nc1 2.82 µM
C/C(=N\NC(=O)OC(C)(C)C)c1ccc[nH]1 12.6 µM
CC(=O)Nc1ccc(/C=N/NC(=O)c2cccs2)cc1 17.8 µM
O=C(O)c1cccc(N=NN2CCCCCC2)c1 0.631 µM
N#Cc1c(NC(=O)C2CCCO2)sc2c1CCCCC2 (configuration not stated) 6.31 µM
Cc1cc(/C=C2/C(=N)N3C(=NC2=O)SN=C3S(C)(=O)=O)c(C)n1-c1ccccc1 15.8 µM
COc1cc(/C=C/C2=CC(C)(C)NC(=S)N2)cc(OC)c1OC 11.2 µM
O=[N+]([O-])c1ccccc1N/N=C1\CCc2ccccc21 11.2 µM
CC(=O)c1sc(N/N=C/c2ccc(C(C)C)cc2)nc1C 17.8 µM
COc1ccc(C2=Nc3cc(C)ccc3OC2)cc1 2.82 µM
C/C(=N\Nc1ncc(Cl)cc1Cl)c1ccc(S(=O)(=O)NCc2ccco2)cc1 12.6 µM
COc1ccc(-c2csc(-c3cccs3)n2)cc1OC 14.1 µM
Brc1ccc(-c2nnc(-c3ccccc3)o2)o1 14.1 µM
c1ccc2sc(NN=C3CCCC3)nc2c1 3.16 µM
COc1cccc2sc(Nc3nc(C)c(C(C)=O)s3)nc12 7.94 µM
CCN(CC)S(=O)(=O)c1cc(C(=O)Nc2ccccn2)ccc1C 22.4 µM
Cc1cccc(NC(=O)c2ccc3ccccc3n2)n1 12.6 µM
Clc1ccc2nc(CSc3ccccc3)cn2c1 3.16 µM
COc1cc(/C=N/O)ccc1OCc1ccc([N+](=O)[O-])cc1 14.1 µM
CN1C(=O)/C(=C/C=C2\SCCN2C)OC1=S 12.6 µM
COc1ccc(OC)c(Nc2nc(-c3ccc(O)c(O)c3)cs2)c1 17.8 µM
